Test results published in PubChem BioAssay AID1159580 (chemical genetic matrix, 2015).
Several values for one entry are separate records, joined by “and”; a condition that tells them apart may be missing. Equal values may be shown once. Screen size: about 5,500 compounds; about 2,000 (36%) were called active. Not shown: some 18% with an inconclusive outcome. Rule as the data show it: active = normalized growth mostly below about 0.91 (no sharp cut-off); inconclusive = no clear call, values can overlap the other calls; inactive = mostly above about 0.92. This is one part of the list.

Experiment: chemical genetic growth profiling, strain panel (AID 1159580);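 also: tested at 20 µM; growth read once vehicle control cultures reached saturation at 30 °C; 1 = growth at the plate median or of vehicle wells; lower values mean less growth of the strain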
Details: S. cerevisiae deletion strains, growth OD

Measured: normalized growth

C=C(C)C1CNC(C(=O)O)C1CC(=O)O (stereo unspecified)
inactive: locus YAL013W, strain DEP1, hits give low values 1.01 | locus YAL021C, strain ccr4, hits give low values 0.995 | locus YAL026C, strain drs2, hits give low values 0.996 | locus YAL030W, strain snc1, hits give low values 0.99 | locus YBL061C, strain skt5, hits give low values 0.992 | locus YBR009C, strain hhf1, hits give low values 0.987 | locus YBR021W, strain FUR4, hits give low values 0.986 | locus YBR023C, strain chs3, hits give low values 0.987 | locus YBR171W, strain sec66, hits give low values 0.986 | locus YBR229C, strain ROT2, hits give low values 1.01 | locus YBR231C, strain swc5, hits give low values 1 | locus YBR279W, strain paf1, hits give low values 0.997 | locus YCL011C, strain gbp2, hits give low values 0.985 | locus YCL016C, strain dcc1, hits give low values 0.998 | locus YCL029C, strain bik1, hits give low values 1.03 | locus YCL061C, strain MRC1, hits give low values 0.999 | locus YCL069W, strain vba3, hits give low values 0.995 | locus YCR088W, strain abp1, hits give low values 0.988 | locus YDL005C, strain med2, hits give low values 0.984 | locus YDL035C, strain GPR1, hits give low values 1.03 | locus YDL040C, strain nat1, hits give low values 0.986 | locus YDL074C, strain BRE1, hits give low values 1.03 | locus YDL101C, strain DUN1, hits give low values 1.02 | locus YDL185W, strain tfp1, hits give low values 1.04 | locus YDL192W, strain arf1, hits give low values 1.02 | locus YDR001C, strain nth1, hits give low values 0.99 | locus YDR069C, strain doa4, hits give low values 0.981 | locus YDR101C, strain arx1, hits give low values 1.01 | locus YDR137W, strain rgp1, hits give low values 0.972 | locus YDR150W, strain NUM1, hits give low values 1.01 | locus YDR159W, strain sac3, hits give low values 0.985 | locus YDR162C, strain NBP2, hits give low values 1.05 | locus YDR195W, strain ref2 0.967 | locus YDR297W, strain sur2, hits give low values 0.993 | locus YDR318W, strain mcm21, hits give low values 1.01 | locus YDR334W, strain swr1, hits give low values 0.992 | locus YDR335W, strain msn5, hits give low values 0.994 | locus YDR388W, hits give low values 1.01 | locus YDR392W, strain spt3, hits give low values 0.947 | locus YDR502C, strain sam2, hits give low values 1.03 | locus YEL003W, strain gim4, hits give low values 0.999 | locus YEL037C, strain rad23, hits give low values 0.988 | locus YEL061C, strain CIN8 (second series), hits give low values 0.986 | locus YEL061C, strain CIN8, hits give low values 1 | locus YER015W, strain faa2, hits give low values 0.993 | locus YER016W, strain bim1, hits give low values 0.978 | locus YER110C, hits give low values 1.02 | locus YER111C, strain swi4, hits give low values 0.996 | locus YER155C, strain BEM2 (second series), hits give low values 0.989 | locus YER155C, strain BEM2, hits give low values 0.99 | locus YER167W, strain BCK2, hits give low values 1.01 | locus YFR010W, strain ubp6, hits give low values 0.996 | locus YGL078C, strain dbp3, hits give low values 1.02 | locus YGL086W, strain mad1, hits give low values 1.02 | locus YGL167C, strain pmr1, hits give low values 0.996 | locus YGL173C, strain kem1, hits give low values 0.983 | locus YGL227W, strain vid30, hits give low values 0.989 | locus YGL240W, strain doc1, hits give low values 1.01 | locus YGL248W, strain PDE1, hits give low values 1.01 | locus YGL253W, strain hxk2, hits give low values 1 | locus YGR135W, strain pre9, hits give low values 1.03 | locus YGR252W, strain gcn5, hits give low values 1.07 | locus YHR013C, strain ard1, hits give low values 0.984 | locus YHR027C, strain rpn1, hits give low values 0.989 | locus YHR030C, strain SLT2, hits give low values 1.01 and 0.998 | locus YHR079C, strain IRE1 (second series), hits give low values 1.02 | locus YHR079C, strain IRE1, hits give low values 0.987 | locus YHR094C, strain hxt1, hits give low values 1.03 | locus YHR129C, strain ARP1, hits give low values 1.02 | locus YHR142W, strain chs7, hits give low values 0.988 | locus YHR200W, strain rpn10, hits give low values 1.01 | locus YIL066C, strain RNR3, hits give low values 1.04 | locus YIL073C, strain SPO22, hits give low values 1.07 | locus YIL125W, strain kgd1, hits give low values 1.02 | locus YIR030C, strain dcg1, hits give low values 1.02 | locus YJL092W, strain hpr5, hits give low values 0.989 | locus YJL095W, strain BCK1 (second series), hits give low values 0.99 | locus YJL095W, strain BCK1, hits give low values 1.05 and 0.992 | locus YJL115W, strain asf1, hits give low values 0.98 | locus YJL129C, strain trk1, hits give low values 1 | locus YJL134W, strain LCB3, hits give low values 1.01 | locus YJL154C, strain vps35, hits give low values 0.99 | locus YJL164C, strain tpk1, hits give low values 0.999 | locus YJL166W, strain qcr8, hits give low values 0.996 | locus YJL168C, strain set2, hits give low values 1.01 | locus YJL187C, strain SWE1 (second series), hits give low values 1.03 | locus YJL187C, strain SWE1, hits give low values 0.998 | locus YJR043C, strain POL32, hits give low values 1.02 | locus YJR066W, strain TOR1, hits give low values 0.931 | locus YJR075W, strain HOC1, hits give low values 1.03 | locus YKL009W, strain mrt4, hits give low values 1.03 | locus YKL068W, hits give low values 1.02 | locus YKL085W, strain MDH1 (second series), hits give low values 1.01 | locus YKL085W, strain MDH1, hits give low values 1.01 | locus YKL160W, strain elf1, hits give low values 1 | locus YKR001C, strain vps1, hits give low values 1.03 | locus YKR026C, strain gcn3, hits give low values 0.971 | locus YKR091W, strain srl3, hits give low values 0.999 | locus YLL001W, strain dnm1, hits give low values 0.994 | locus YLL026W, hits give low values 1 | locus YLL041C, strain sdh2, hits give low values 0.996 | locus YLR027C, strain aat2, hits give low values 0.992 | locus YLR039C, strain RIC1, hits give low values 1.11 | locus YLR058C, strain SHM2, hits give low values 1.02 | locus YLR102C, strain apc9, hits give low values 1.01 | locus YLR113W, strain HOG1, hits give low values 0.987 | locus YLR221C, strain rsa3, hits give low values 0.998 | locus YLR258W, strain gsy2, hits give low values 0.988 | locus YLR262C, strain YPT6 (second series), hits give low values 0.991 | locus YLR262C, strain YPT6, hits give low values 1.09 | locus YLR268W, strain sec22, hits give low values 1.02 | locus YLR320W, strain mms22, hits give low values 0.991 | locus YLR330W, strain CHS5, hits give low values 1.01 | locus YLR342W, strain FKS1 (second series), hits give low values 1.04 | locus YLR342W, strain FKS1, hits give low values 0.987 | locus YLR357W, strain rsc2, hits give low values 0.975 | locus YLR370C, strain arc18, hits give low values 0.986 | locus YLR371W, strain rom2, hits give low values 0.995 | locus YLR384C, strain iki3, hits give low values 0.97 | locus YLR418C, strain cdc73, hits give low values 1.03 | locus YML016C, strain PPZ1, hits give low values 1.02 | locus YML032C, strain rad52, hits give low values 1.03 | locus YML120C, strain ndi1, hits give low values 1 | locus YML124C, strain tub3, hits give low values 1.02 | locus YMR058W, strain fet3, hits give low values 0.993 | locus YMR078C, strain ctf18, hits give low values 1.03 | locus YMR125W, strain sto1, hits give low values 0.97 | locus YMR129W, hits give low values 1 | locus YMR205C, strain PFK2, hits give low values 0.962 | locus YMR223W, strain ubp8, hits give low values 1.02 | locus YMR231W, strain pep5, hits give low values 0.989 | locus YMR307W, strain GAS1, hits give low values 1.07 | locus YNL067W, strain RPL9B, hits give low values 1.02 | locus YNL071W, strain lat1, hits give low values 0.999 | locus YNL153C, strain GIM3, hits give low values 1.02 | locus YNL183C, strain NPR1, hits give low values 0.909 | locus YNL209W, strain ssb2, hits give low values 0.991 | locus YNL233W, strain BNI4, hits give low values 1.03 | locus YNL248C, strain rpa49, hits give low values 1.01 | locus YNL250W, strain rad50, hits give low values 1.03 | locus YNL271C, strain bni1, hits give low values 1.02 | locus YNL298W, strain CLA4, hits give low values 1.02 | locus YNL307C, strain MCK1, hits give low values 1.02 | locus YNL322C, strain KRE1 (second series), hits give low values 0.991 | locus YNL322C, strain KRE1, hits give low values 1 | locus YNR049C, strain mso1, hits give low values 0.986 | locus YNR052C, strain pop2, hits give low values 1.01 | locus YOL006C, strain TOP1, hits give low values 1.14 | locus YOL012C, strain htz1 0.909 | locus YOL147C, strain pex11, hits give low values 1.01 | locus YOR001W, strain rrp6, hits give low values 1.01 | locus YOR061W, strain CKA2, hits give low values 1.01 | locus YOR069W, strain VPS5, hits give low values 1.01 | locus YOR070C, strain gyp1, hits give low values 0.985 | locus YOR080W, strain dia2, hits give low values 0.983 | locus YOR083W, strain WHI5, hits give low values 1 | locus YOR106W, strain vam3, hits give low values 1.02 | locus YOR136W, strain idh2, hits give low values 1.02 | locus YOR144C, strain elg1, hits give low values 1 | locus YOR184W, strain ser1, hits give low values 1.02 | locus YOR231W, strain MKK1, hits give low values 0.992 | locus YOR265W, strain rbl2, hits give low values 0.994 | locus YOR270C, strain vph1, hits give low values 1.02 | locus YOR290C, strain snf2, hits give low values 1 | locus YOR316C, strain cot1, hits give low values 1 | locus YPL051W, strain arl3, hits give low values 0.998 | locus YPL055C, strain LGE1, hits give low values 1.03 | locus YPL078C, strain atp4, hits give low values 1.01 | locus YPL106C, strain sse1, hits give low values 0.978 | locus YPL240C, strain hsp82, hits give low values 0.997 | locus YPL256C, strain CLN2, hits give low values 0.977 | locus YPR119W, strain clb2, hits give low values 1 | locus YPR141C, strain kar3, hits give low values 1.03 | locus YPR163C, strain tif3, hits give low values 1.02 | locus YPR167C, strain met16, hits give low values 1.02 | strain wtn01, hits give low values 1.02
